Screening data from PubChem BioAssay.
Sampled rows, rich in hits. Any-hit rate of the full collection: about 5.7%.
Giardia kill – kills Giardia lamblia | Giardia lamblia trophozoite viability | activity change, % at 7.66 µM, hits read low | 340,000 compounds, 0.15% hits | AID 540267; in the data active = activity change below about -80%; inconclusive = between about -30% and that limit;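 also: parasites exposed to compound for two days anaerobically before the ATP read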
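Trophozoites 100 cells/well + cpd; 48 hrs, 37 deg C, anaerobic. ATPLite 1-Step added, 15-30 min RT, luminescence read (ATP-based viability).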
KB-V1 MDR tox – KB-V1 MDR subline cytotoxicity; 400,000 compounds, 3.4% hits; KB-V1 MDR cells viability, CellTiter-Glo, 72 h; AID 1347076; Potency, µM (highest dose often 46.1 µM), most hits filed as cytotoxic; also: potency is read from the fitted curve at half-maximal effect; nearly all actives have a fitted effect of over 60% in size
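Drug-selected KB-V1 cells, grown in DMEM lacking phenol red with 10% FBS, receive compound titrations; after three days at 37 degrees C, surviving cell ATP is quantified by CellTiter-Glo luminescence and responses normalized and curve-fitted.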
KB-3-1 tox – KB-3-1 parental cell cytotoxicity. Potency, µM (titrated, usually from 46.1 µM), actives largely listed as cytotoxic. AID 1347075. KB-3-1 viability, CellTiter-Glo ATP luminescence, 72 h. 400,000 compounds, 1.4% hits; also: potency is read from the fitted curve at half-maximal effect; nearly all actives have a fitted effect of over 60% in size
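Using CellTiter-Glo luminescence, growth of non-resistant KB-3-1 adenocarcinoma cells is assessed 72 h after pin-tool compound addition at 37 °C. Normalized responses across the concentration series yield fitted curves.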
A549 viability – A549 cytotoxicity, counter-screen for Nrf2 inhibitors; A549 ARE-Fluc cells, CellTiter-Fluor viability, 18-24 h; Potency, µM (series often up to 46 µM), inactives show top-dose activity change, negative = cytotoxicity, most hits filed as inhibitors; 390,000 compounds, 0.16% hits; also: potency is read from the fitted curve at half-maximal effect
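A549 ARE-Fluc cells in 5% FBS OPTI-MEM, 5000 cells/well, rested 2 h then exposed to compounds in concentration-response for 18-24 h at 37 °C. Viability by CellTiter-Fluor fluorescence (Ex 405/Em 525) after 30 min; luciferase luminescence (BugLite, 15 min, RT) read afterwards.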
PI4K2A inh – PI4K2A (human) kinase inhibition | Q9BTU6 | 420,000 compounds, 0.13% hits | AID 1346378 | purified PI4K2A, ADP-Glo luminescence, 1 h; hits give low values | activity change, negative = inhibition, % at 76.9 µM; in the data active = activity change below about -50%; inconclusive = mostly about -30% to -49%;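 also: -100% = wells without enzyme as full effect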
Target sequence (Q9BTU6 whole entry, looked up): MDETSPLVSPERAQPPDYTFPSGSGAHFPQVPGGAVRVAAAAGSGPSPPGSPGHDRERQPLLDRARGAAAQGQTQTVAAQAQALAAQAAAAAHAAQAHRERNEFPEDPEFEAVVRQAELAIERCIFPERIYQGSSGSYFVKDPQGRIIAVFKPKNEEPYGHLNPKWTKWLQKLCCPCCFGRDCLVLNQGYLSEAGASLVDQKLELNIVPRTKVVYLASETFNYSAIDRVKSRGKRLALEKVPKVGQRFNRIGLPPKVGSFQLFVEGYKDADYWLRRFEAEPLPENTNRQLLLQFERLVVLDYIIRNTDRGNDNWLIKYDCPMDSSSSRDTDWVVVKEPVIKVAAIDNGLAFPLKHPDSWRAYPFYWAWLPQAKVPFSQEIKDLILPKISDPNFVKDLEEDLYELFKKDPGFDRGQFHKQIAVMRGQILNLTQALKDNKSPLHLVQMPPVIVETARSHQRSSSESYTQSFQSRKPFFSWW
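In this quantitative HTS, ADP production by PI4K2A was quantified luminescently after 1 h at ambient temperature; 100 microM adenosine served as plate-quality control.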
Nrf2 block – blocks Nrf2 signaling; A549 ARE-Fluc reporter, luciferase luminescence, 18-24 h; Potency, µM (top dose mostly 46 µM), without a hit: at the highest dose activity change, negative = inhibition, actives largely listed as inhibitors; 360,000 compounds, 2.1% hits; also: potency is read from the fitted curve at half-maximal effect; nearly all actives have a fitted effect of over 60% in size
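Nrf2 function is reported as luminescence of an ARE-controlled luciferase in A549 cells. Compounds were tested at several concentrations, and a CellTiter-Fluor read on the same wells flagged cytotoxicity.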
Numbers without * were called inactive; i = inactive; u = inconclusive; x = no result given. Unless noted, calls follow the shape of the dose curve; as a rule, active = well fitted curve in the direction sought with a large enough effect; inconclusive = small, poorly fitted or top-dose-only effect, or another doubt; inactive = no such curve, though single readings can be large; an effect the other way counts as inactive or inconclusive. Unless noted, % is scaled to controls: 0 for no effect and ±100 for the full control effect.

SMILES	Giardia kill	KB-V1 MDR tox	KB-3-1 tox	A549 viability	PI4K2A inh	Nrf2 block
Cc1c(C(=O)OCC(=O)NCCN2C(=O)CSC2=O)oc2c1ccc1ccccc12	-4.9	23.1µM*	i	4.2%	4.0	u
CCCC1CCC2(CCCN2CCOC(=O)Nc2ccccc2)CC1 (stereo not drawn)	x	x	x	x	1.2	x
Cc1cc(/C=N/NC(=O)c2ccncc2)c(C)n1-c1ccccc1	-7.6	i	i	1.6%	-2.1	u
CCC1(C)Cc2c(sc3[nH]c(=O)[nH]c(=O)c23)CS1 (stereo not drawn)	-5.6	11.6µM*	i	-12.9%	-2.4	x
O=C(CSc1n[nH]c(=O)n1Cc1ccccc1)Nc1ccc(F)c(F)c1F	-17.9	16.4µM*	u	8.4%	-22.7	-25.6%
COC(=O)[C@]12C[C@H](CC(=O)N3CCC(c4ccccc4)CC3)C(=O)N(CCc3ccc(OC)c(OC)c3)C1=C[C@H](COCc1ccccc1)O[C@@H]2C	x	x	x	x	3.6	x
CCOc1ccccc1NC(=O)c1cc2c(C)nn(-c3ccccc3)c2s1	x	x	x	x	0.4	x
CCc1ccc(OCC(O)CN2CCC(CN3C(=O)c4cccc5cccc(c45)C3=O)CC2)cc1 (stereo not drawn)	-1.3	u	23.1µM*	1.7%	1.1	-9.1%
Cn1c(=O)c2sccc2n2c(CCCC(=O)Nc3ccc(Oc4ccc(Cl)cc4)cc3)nnc12	x	x	x	-7.7%	-0.8	-106.9%
COc1cc(OC)nc(O[C@H](C(=O)O)C(OC)(c2ccccc2)c2ccccc2)n1	x	x	x	x	1.5	x
C=CS(=O)(=O)N(Cc1ccccc1)[C@H](CO)CC(C)C	-7.2	i	u	-2.8%	1.2	8.2%
CC[n+]1c(/C=C/N(C)c2ccccc2)n(-c2ccccc2)c2ccc(-c3nc4ccccc4s3)cc21	-3.6	i	5.8µM*	u	-4.6	u
CCn1c(SCC(=O)Nc2ccc(N3CCOCC3)cc2)nnc1-c1ccc(OC)cc1	5.3	16.4µM*	i	-1.5%	4.1	x
COc1ccccc1/C=C/C(=O)OCC(=O)NCc1ccco1	14.8	i	i	0.4%	0.1	0.4%
COc1cc(C(CCN2CCCC2)c2c(OC)cc(OC)c3c2OC(=O)CC3c2ccc(N(C)C)cc2)cc(OC)c1OC (stereo not drawn)	3.2	x	x	-4.7%	x	3.1%
CC(=O)c1sc(NC(=O)CCS(=O)(=O)c2ccccc2)nc1C	16.7	i	u	u	-7.0	20.6µM*
CCn1c(SCC(=O)c2ccccc2)nnc1-c1cc2cc(Br)ccc2o1	-6.6	18.4µM*	u	-10.5%	5.7	x
CCOC(=O)N1CCC(NC(=O)c2ccc3c(c2)N(Cc2cc(C)ccc2C)C(=O)c2ccccc2S3=O)CC1 (stereo not drawn)	x	u	u	-6.4%	1.6	-24.8%
O=[N+]([O-])c1cc(CN2CCCCCC2)ccc1O	-4.4	u	i	0.6%	-2.8	3.0%
COc1ccc(-c2cc(-c3nnc(SCC(=O)Nc4ccc(OCc5ccccc5)cc4)n3N)[nH]n2)cc1	x	x	x	x	9.8	x
O=c1oc(Nc2ccc(F)cc2)nc2ccccc12	19.1	i	i	-17.5%	-57.4*	13.3%
CCCNc1nc2c(c(=O)n(C)c(=O)n2C)n1CCCc1ccccc1	-5.2	i	u	-0.3%	3.3	u
CCOc1ccc(S(=O)(=O)Nc2ccc(Cl)cn2)c(C)c1C	-14.2	23.1µM*	u	-15.5%	0.6	-10.3%
CCCCOC(=O)n1c(SCC(=O)N(C)C)nc2ccccc21	-0.2	16.4µM*	i	-0.3%	10.9	-8.5%
COCc1c(C(=O)N2CCN(Cc3nc4ccccc4s3)CC2)oc2ccccc12	6.7	23.1µM*	i	-5.4%	-2.5	12.0%
SMILES	Giardia kill	KB-V1 MDR tox	KB-3-1 tox	A549 viability	PI4K2A inh	Nrf2 block
O=C1CCc2cc(S(=O)(=O)Nc3ccc4ccccc4c3)ccc2N1	x	x	x	6.9%	x	u
CCc1nnc(NC(=O)C2CCN(c3nccc(C)n3)CC2)s1	-8.5	16.4µM*	i	-1.9%	0.7	-19.3%
Cc1cc(C)c(C#N)c(OCC(=O)c2ccc(Br)cc2)n1	2.6	5.8µM*	i	-2.6%	-0.5	2.6%
CCOc1cccc(-c2nnc3n2N=C(c2ccc(OC)cc2)CS3)c1	x	x	x	x	-2.7	x
COC(=O)c1ccc(Cn2c(C)c(C(=O)Nc3cccc(Oc4ccccc4)c3)sc2=O)o1	x	11.6µM*	u	x	-1.6	x
CCc1ccc(NC(=O)N2CC(C)Oc3ccc(C)cc32)cc1 (stereo not drawn)	x	x	x	4.7%	3.1	-24.7%
Cc1nc2ccc(S(=O)(=O)NCC(=O)NCc3ccccc3Cl)cc2s1	x	x	x	x	-0.5	x
COc1ccc2c3c([nH]c2c1)[C@]1(CCNC=O)Nc2ccccc2C1=NCC3	x	x	x	x	-3.8	x
CCOc1cccc(C2C=C(c3ccc4c(c3)OCO4)NC(c3cccc(Br)c3)N2)c1O (stereo not drawn)	-4.8	u	u	1.1%	x	-18.0%
CC(C)(C)c1ccc(C(=O)N2CCN(CCNC(=O)C(=O)NCc3ccc(Cl)cc3)CC2)cc1	-8.2	i	u	u	-2.6	20.6µM*
CN1CCC(N[C@@H](Cc2c[nH]c3ccccc23)C(=O)NCCCc2ccccc2)(C(=O)NCCc2c[nH]c3ccccc23)CC1	x	x	x	x	1.1	x
Cc1ccc(/C=N/Nc2ncc(Cl)cc2Cl)s1	-4.8	u	u	5.8µM*	-8.2	u
O=C(CN1C(=O)C2(OCCO2)c2ccccc21)c1ccc(Cl)cc1	-7.6	20.6µM*	i	9.6%	-5.6	x
Nc1nc2[nH]cc(CCc3ccc(C(=O)N[C@@H](CCC(=O)O)C(=O)O)cc3)c2c(=O)[nH]1	x	i	i	x	x	x
COc1ccc(NC(=O)Cc2ccc(C)c(C)c2)cc1S(=O)(=O)N1CCCCC1	2.9	9.2µM*	u	-13.3%	8.2	u
CCCn1c(-c2ccccc2)cc(SC)c(C#N)c1=O	9.8	i	i	2.3%	-5.7	10.4%
c1ccc2c(CCNc3ncnc4nc[nH]c34)cccc2c1	-12.6	i	18.4µM*	-13.4%	0.6	u
CCOc1ccc(C2C(=O)N(C3CCCCC3)CC(=O)N2Cc2ccccc2OC)cc1OC (stereo not drawn)	x	x	x	-1.5%	-6.8	x
COc1ccc(NC(=O)CSc2nnc(-c3ccccc3C)n2C)cc1	6.9	14.6µM*	i	-13.0%	-4.0	u
COc1cc(C2=NOC(C(=O)NCc3cccs3)C2)cc(OC)c1OC (stereo not drawn)	-15.2	2.59µM*	2.06µM*	-13.8%	0.7	4.7%
COc1cc(CN2CCc3ccccc3C2)ccc1O	2.6	13µM*	2.91µM*	-10.0%	1.0	7.31µM*
CN(C)c1ccc(/C=C/c2ccnc3c(N)cccc23)cc1	x	i	u	x	x	x
COc1ccc(Cn2c(SCc3ccc(C(=O)NCc4cccs4)cc3)nc3ccncc32)cc1	x	i	i	-9.0%	2.4	u
CC(C)c1ccc(Nc2nc(Nc3ccc(Cl)cc3)nc(N3CCOCC3)n2)cc1	2.5	u	u	1.5%	x	0.5%
Cn1cccc1-c1cc2n(n1)CCC(=O)N2CCCC(=O)NCc1cccc(Cl)c1	x	i	i	-3.4%	3.7	x
